Measured values published in PubChem BioAssay (NCI).
Where “and” joins values, the source holds several entries; their conditions need not be identical. Equal entries are not always repeated. The panel holds about 83,000 compounds, 20% with a hit somewhere; the sample as a whole holds those more often.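 How to read the values: 0–100, growth inhibition (40 = 60% inhibited); 0, no net growth; -100 to 0, cell death (-40 = 40% of starting cells died; -100 = all dead).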 Calls of active or inactive are those of the source. Rule for the calls: active = growth percent below 10; inactive = the rest.

Legend:
Test in all cases: NCI-60 one-dose screen, 48 h (100 = growth as untreated, 0 = no growth, -100 = all killed)
[1] = tested on: NCI-H23 lung
[2] = tested on: NCI-H226 lung
[3] = tested on: NCI-H322M lung; conditions: 10 µM unless noted
[4] = tested on: HOP-62 NSCLC; conditions: 10 µM unless noted
[5] = tested on: NCI-H460 lung
[6] = tested on: HOP-92 NSCLC
[7] = tested on: NCI-H522 lung; conditions: 10 µM unless noted
[8] = tested on: A549/ATCC NSCLC
[9] = tested on: 786-0 renal
[10] = tested on: COLO 205 colon
[11] = tested on: DU-145 prostate
[12] = tested on: K-562 leukemia
[13] = tested on: MALME-3M melanoma
[14] = tested on: MDA-MB-231 breast
[15] = tested on: RXF 393 renal
[16] = tested on: SF-268 CNS
[17] = tested on: SF-295 CNS
[18] = tested on: SF-539 CNS
[19] = tested on: UACC-257 melanoma
[20] = tested on: M14 melanoma

Measured: growth

CS(=O)(=O)c1nsc(N)n1
inactive: [1]; 10 µM unless noted 94.7% | [2]; 10 µM unless noted 99.2% | [3] 98.4% | [4] 89.5% | [5]; 10 µM unless noted 106% | [6]; 10 µM unless noted 111% | [7] 91.1% | [8]; 10 µM unless noted 87.7% | [9]; 10 µM unless noted 106% | [10]; 10 µM unless noted 103% | [11]; 10 µM unless noted 109% | [12]; 10 µM unless noted 98.7% | [13]; 10 µM unless noted 101% | [14]; 10 µM unless noted 106% | [15]; 10 µM unless noted 108% | [16]; 10 µM unless noted 100% | [17]; 10 µM unless noted 104% | [18]; 10 µM unless noted 102% | [19]; 10 µM unless noted 84.9%

Cc1cc2ccccc2c2cc3ccccc3cc12
inactive: [1]; 10 µM unless noted 94.9% | [2]; 10 µM unless noted 68.4% | [3] 85.9% | [4] 85.6% | [5]; 10 µM unless noted 89.2% | [6]; 10 µM unless noted 99% | [7] 81% | [8]; 10 µM unless noted 92.7% | [9]; 10 µM unless noted 110% | [10]; 10 µM unless noted 79.4% | [11]; 10 µM unless noted 107% | [12]; 10 µM unless noted 95.4% | [13]; 10 µM unless noted 86.9% | [14]; 10 µM unless noted 79.9% | [15]; 10 µM unless noted 97.7% | [16]; 10 µM unless noted 100% | [17]; 10 µM unless noted 96.9% | [18]; 10 µM unless noted 92.6% | [19]; 10 µM unless noted 99.6%

CCC(C)(O)CCC(C)(O)CC (stereo unspecified)
inactive: [1]; 10 µM unless noted 87.1% | [2]; 10 µM unless noted 108% | [3] 102% | [4] 93.5% | [5]; 10 µM unless noted 116% | [6]; 10 µM unless noted 104% | [7] 103% | [8]; 10 µM unless noted 106% | [9]; 10 µM unless noted 99.3% | [10]; 10 µM unless noted 108% | [11]; 10 µM unless noted 105% | [12]; 10 µM unless noted 99.3% | [13]; 10 µM unless noted 93.6% | [14]; 10 µM unless noted 109% | [15]; 10 µM unless noted 130% | [16]; 10 µM unless noted 99.2% | [17]; 10 µM unless noted 102% | [18]; 10 µM unless noted 103% | [19]; 10 µM unless noted 106%

S=c1nc[nH]c2nc[nH]c12
active: [10]; 50 µM 6.94%
inactive: [1]; 10 µM 31.9% | [1]; 50 µM 21.3% | [2]; 10 µM unless noted 46.3% | [5]; 10 µM 45.3% | [5]; 50 µM 26.9% | [6]; 10 µM unless noted 51% [50 µM] | [8]; 10 µM 84.8% | [8]; 50 µM 48.2% | [9]; 10 µM 17.3% | [9]; 50 µM 25.9% | [10]; 10 µM 35.2% | [11]; 10 µM 44.3% | [11]; 50 µM 25.3% | [12]; 10 µM unless noted 11.9% [50 µM] | [13]; 10 µM 50.1% | [13]; 50 µM 17.4% | [14]; 10 µM 42.9% | [14]; 50 µM 40.2% | [15]; 10 µM 62.8% | [15]; 50 µM 59.7% | [16]; 10 µM 39.2% | [16]; 50 µM 24.7% | [17]; 10 µM 11.4% | [17]; 50 µM 18.1% | [18]; 10 µM 31.2% | [18]; 50 µM 14.4% | [19]; 10 µM 44.2% | [19]; 50 µM 29.7% | [20]; 10 µM 14.1% | [20]; 50 µM 15.6%

CS/C(=C\c1ccc(C(=O)c2ccc(C)cc2)n1C)S(C)=O (stereo unspecified)
inactive: [1]; 10 µM 109% | [1]; 100 µM 66.2% | [2]; 10 µM 81.3% | [2]; 100 µM 72.3% | [5]; 10 µM 96.8% | [5]; 100 µM 91.4% | [6]; 10 µM 71.7% | [6]; 100 µM 64.6% | [8]; 10 µM 85.1% | [8]; 100 µM 65.7% | [9]; 10 µM 99.4% | [9]; 100 µM 74.1% | [10]; 10 µM 126% | [10]; 100 µM 93.5% | [11]; 10 µM 110% | [11]; 100 µM 88.1% | [12]; 10 µM 44.4% | [12]; 100 µM 26.3% | [13]; 10 µM 95% | [13]; 100 µM 69.3% | [14]; 10 µM 89.6% | [14]; 100 µM 85.6% | [15]; 10 µM 101% | [15]; 100 µM 73.2% | [16]; 10 µM 112% | [16]; 100 µM 93.2% | [17]; 10 µM 60.7% | [17]; 100 µM 62.2% | [18]; 10 µM 91.3% | [18]; 100 µM 80.4% | [19]; 10 µM unless noted 64.6% [100 µM] | [20]; 10 µM 103% | [20]; 100 µM 69%
active: [7] 6.15% [100 µM]

NC1=NC(c2ccccc2)N=C(Nc2ccccc2)N1 (stereo unspecified)
inactive: [1]; 10 µM unless noted 79.5% and 66.5% | [2]; 10 µM unless noted 81.7% and 52.5% | [3] 91.5% and 84.7% | [4] 78.1% and 74.8% | [5]; 10 µM unless noted 103% and 95% | [6]; 10 µM unless noted 81% and 89.1% | [7] 83.8% and 110% | [8]; 10 µM unless noted 94.1% and 106% | [9]; 10 µM unless noted 93.3% and 101% | [10]; 10 µM unless noted 91.7% and 63.4% | [11]; 10 µM unless noted 105% and 100% | [12]; 10 µM unless noted 53.4% and 65.1% | [13]; 10 µM unless noted 84.9% and 53.8% | [14]; 10 µM unless noted 101% and 74.6% | [15]; 10 µM unless noted 91.5% | [16]; 10 µM unless noted 49.2% and 54% | [17]; 10 µM unless noted 87.5% and 83.6% | [18]; 10 µM unless noted 84.8% and 55.2% | [19]; 10 µM unless noted 91.9% and 108%
